Assay results taken from the supplement of paper PMC3334620.
In all, about 33,000 sequences were measured (“E-score (-0.5 to 0.5)”: median about -0.012, highest 2% from about 0.27 on). Many of the other results were omitted from the sample, so the highest values are more common in it than they were.

biological target: T1, Vhr1 (UniProt P40522); test: PBM E-score (8-mer binding enrichment) (E-score (-0.5 to 0.5)); higher = stronger / more preferred TF binding; details: protein concentration: 200 nM; construct: GST-full length
T1 sequence: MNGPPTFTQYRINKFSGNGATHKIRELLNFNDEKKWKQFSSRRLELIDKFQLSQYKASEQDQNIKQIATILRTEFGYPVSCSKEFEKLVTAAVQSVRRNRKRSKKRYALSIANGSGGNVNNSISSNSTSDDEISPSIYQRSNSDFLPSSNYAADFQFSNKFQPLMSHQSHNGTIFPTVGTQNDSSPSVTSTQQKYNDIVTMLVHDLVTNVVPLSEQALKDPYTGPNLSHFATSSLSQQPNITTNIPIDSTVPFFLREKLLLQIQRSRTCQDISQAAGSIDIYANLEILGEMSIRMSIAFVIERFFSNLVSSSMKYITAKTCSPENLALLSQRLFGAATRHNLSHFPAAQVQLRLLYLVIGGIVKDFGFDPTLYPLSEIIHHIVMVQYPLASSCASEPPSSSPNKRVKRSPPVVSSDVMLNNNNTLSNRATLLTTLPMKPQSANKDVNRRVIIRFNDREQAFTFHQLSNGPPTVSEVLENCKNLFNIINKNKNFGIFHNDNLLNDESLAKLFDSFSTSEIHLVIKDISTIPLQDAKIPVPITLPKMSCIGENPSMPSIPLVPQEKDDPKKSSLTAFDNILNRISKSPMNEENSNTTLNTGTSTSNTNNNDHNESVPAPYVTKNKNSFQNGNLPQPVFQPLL
Description: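 Universal 'all 10-mer' protein binding microarrays (Agilent AMADID 015681) probed with GST-tagged S. cerevisiae TFs (full-length or DBD) made by in vitro transcription/translation (PURExpress), about 100-200 nM. Bound TF was detected with fluorescent anti-GST. Each ungapped 8-mer (which stands for itself and its reverse complement) is scored by the PBM enrichment score (E-score), a modified Wilcoxon-Mann-Whitney statistic from -0.5 to +0.5, computed with the Universal PBM Analysis Suite. Scale: above 0.35 generally sequence-specific binding.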

Sequence	PBM E-score
TACTCACA	0.285
CAATCATC	0.284
CTGAATCA	0.402
AAAGTCAG	0.119
ACGTGTTC	-0.219
ATAGTCAT	0.411
CACACAGG	0.272
GGTGCAAC	-0.183
ATTACTCA	0.29
GGCTATGA	0.0249
CTTTCACC	-0.204
CACAGCCG	0.281
AATTAGTA	0.146
GCATATGA	0.19
AAATGGAC	-0.0108
GCGCTCAC	0.0509
CGAACCAG	0.0659
GTGCGATA	0.0799
ACTGCAGA	-0.0788
CAGACTGC	0.00779
GGAATGCA	0.0844
CAAATCAG	-0.0128
AAACCTAA	-0.0619
GATTCGCC	0.105
CAAAATCC	0.096

Sequence	PBM E-score
ACTAAAAT	-0.0643
ACCGACTA	-0.0288
CACTGCCG	0.173
GATTCACA	0.326
CTCCTCTA	-0.189
CCCCACCG	0.188
AAAGGCGC	-0.0831
CCCCACTC	0.128
GATTATAC	0.213
CTCTAGCC	-0.167
CATATATA	0.256
ATGCTCAA	-0.0744
ACATGACT	0.446
ACCTGACC	0.11
CAGTACCG	0.0537
TGCGCGCA	0.29
TGCAATAA	-0.0029
CGTGAAAC	-0.243
CGTAATCC	-0.104
ACACTCCC	0.0331
CATACTGA	0.123
AAGTCAAG	-0.156
CGCAGTCC	0.0797
AATCACCA	0.33
CAGTCAGA	0.224

Sequence	PBM E-score
CCTCCGAC	-0.0621
GCATTGAA	-0.0212
AGACATGG	0.192
GAAACACA	0.0985
AGTACACG	0.0779
CGTAATTA	-0.128
GATGACCA	0.13
AGTCACCG	0.418
TGGTCACA	0.035
ACGCTCCT	-0.065
GTCACAAA	-0.0213
ATAAGGGA	-0.137
AGTCGCGG	0.351
AGTCGGTG	0.246
CTACATAC	0.0864
GGTCACTA	-0.0218
CACTCGCC	0.147
GTCCATCA	-0.104
CGCGACTC	0.449
GAATCATC	0.437
ACTACCAA	0.163
AAGAGTCC	-0.149
ACTCATTG	0.196
ACACATAC	0.29
AGAACTGA	-0.183

Sequence	PBM E-score
AACCTCAG	-0.103
CCTTCTGA	-0.149
ACTCACGG	0.352
AGGAGGGC	-0.11
CAGAGTTC	-0.0458
CGACCCCC	-0.261
CAGGGTGA	0.114
AATACCTC	0.0406
AGAGTCTG	-0.106
GGTAGTCA	0.427
ATGACTGA	0.368
AGTCGACT	0.33
ACCGCCCC	0.325
AGCCGTCA	-0.0405
GCGATTGA	-0.121
GATGAATC	0.249
CCTGACAC	0.188
GCGACTAA	0.316
CCAGTCAA	0.045
CATGGTTA	0.215
CTATCATA	0.164
GCCATGAA	0.0605
CACTCGTA	-0.0431
GTATAGAC	0.145
ACGTGATG	0.00697

Sequence	PBM E-score
AGGCGTGA	0.019
ACTGCCCC	-0.0425
CATGGTTC	0.364
TGGTCCAA	-0.0804
ATCAGTCA	0.306
TAATGGCA	-0.00432
ATCATCAG	0.0874
GAGTGTGC	0.0366
ACCATGTG	0.295
CTGTGTGA	0.306
CAACCGCA	0.0762
CCTAAGCA	-0.108
AGGATTCA	-0.0305
CGATCGCA	0.178
CAGAAGAG	-0.189
CACTAGAC	0.0875
GATTTTGA	0.0345
AACGAGTA	0.134
ACTGATAG	0.167
ATTGAGTG	0.202
GGTTAGAC	-0.00016
ATCTCAGA	0.00554
GGAGTGCA	0.14
CCCACCCG	0.382
AGCGACTA	0.211

Sequence	PBM E-score
TGTACACA	0.0228
AACCCACA	0.168
CCCACCCA	0.263
GCTGTCAA	-0.125
CGACAGAG	0.0418
AGGTCGTA	0.107
GCAGCTTA	-0.0202
GATTCAGC	0.149
ATGACCCC	0.211
ACTCAACG	0.171
CCATTCGA	-0.172
CTCAATCC	-0.0448
CGGGAGTC	0.386
GCGCTGGA	0.168
CAGTACCC	0.103
CTCACCCC	0.318
CTGACTTC	0.195
AACTGGGC	-0.165
TAATCATA	0.314
GATTCCGC	0.216
CGGACTCA	0.381
ATACTGTC	0.137
GACTATAA	0.0359
GACTTGTA	0.0565
CGGCAGCC	0.282

Sequence	PBM E-score
TCGACCCA	0.166
GTTCTTGA	-0.0686
ACCCAGCT	0.0775
CTGATTGA	0.177
GCGACTCA	0.477
AGGGGCGA	0.113
AGAGTCAG	0.399
GGACTAAC	-0.00735
TACTACTA	0.208
CCTTTGCC	-0.17
TCCCCCCA	-0.233
CTGGGTCA	0.11
ACTCACAA	0.286
GCGAGTCC	0.22
GGATAACC	-0.112
CACACAAA	0.124
GAATTAGA	-0.172
ACTTAGAC	-0.127
ATAGGAAG	0.0182
CCAGTCAG	0.0854
ATTCAGTG	0.0826
AATTGACT	0.149
